Screening results as filed in PubChem BioAssay.
SMN2 splice up – enhancers of SMN2 splice variant expression; HEK293 SMN2-luciferase splicing reporter, luminescence, 30-36 h; Potency, µM (top dose mostly 46.1 µM), without a hit: at the top dose activity change, positive = activation, hits mostly activators; AID 1458; hit rate 2.8% among 210,000; note: % of control where 0% means no effect; nearly all actives have a fitted effect of over 55% in size
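HEK293 cells carry an SMN2 […]–luciferase reporter in which exon 7 inclusion puts luciferase in frame. Cells were plated 10-12 h before compound addition, then incubated 30-36 h at 37C. ONE-Glo luminescence was read; sodium butyrate at 4.5 mM final served as control.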
Rab9 promoter act – activates the Rab9 promoter | Huh7 Rab9 promoter-luciferase reporter, luminescence, 24 h | Potency, µM (highest dose often 9.22 µM), without a hit: at the highest dose activation, negative = inhibition, hits mostly activators | hit rate 2.8% among 320,000 | AID 485297; note: % of control where 0% means no effect; nearly all actives have a fitted effect of over 60% in size
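Stable Rab9-luc Huh7, 1500 cells/well, 2 h settle; cmpd in DMSO, 24 h, 37 °C/5% CO2; luciferase reagent 10 min RT; luminescence.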
FLuc modulator – counter-screen for miR-21 project: firefly luciferase inhibitors or activators. P08659. purified FLuc, Km substrates, luminescence inhibition. AID 588342. Potency, µM (titrated, usually from 57.5 µM), inactives show top-dose activity change, negative = inhibition, hits mostly inhibitors. hit rate 6.9% among 360,000;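 note: plate controls were vehicle for no effect and reference inhibitor for full effect; nearly all actives have a fitted effect of over 55% in size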
Target sequence (P08659 whole entry, looked up): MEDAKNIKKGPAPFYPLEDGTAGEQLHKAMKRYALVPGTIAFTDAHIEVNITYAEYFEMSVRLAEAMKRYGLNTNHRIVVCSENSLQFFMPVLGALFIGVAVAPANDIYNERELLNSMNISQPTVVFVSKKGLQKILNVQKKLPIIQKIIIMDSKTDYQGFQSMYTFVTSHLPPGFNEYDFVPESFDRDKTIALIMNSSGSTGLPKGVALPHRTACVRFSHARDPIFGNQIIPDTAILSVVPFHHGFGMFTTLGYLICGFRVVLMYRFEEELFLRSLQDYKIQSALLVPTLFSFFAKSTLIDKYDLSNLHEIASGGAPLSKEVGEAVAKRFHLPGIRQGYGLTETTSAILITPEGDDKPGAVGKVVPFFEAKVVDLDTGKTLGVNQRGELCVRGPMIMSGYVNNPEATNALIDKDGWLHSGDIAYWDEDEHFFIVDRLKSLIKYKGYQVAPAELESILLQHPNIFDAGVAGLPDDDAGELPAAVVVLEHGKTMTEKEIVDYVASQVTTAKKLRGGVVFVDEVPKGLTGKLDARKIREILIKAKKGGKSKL
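Biochemical qHTS of compounds, final roughly 60 µM downward over six points, against 10 nM purified firefly luciferase using Km concentrations of substrates (10 uM D-luciferin, 10 uM ATP) in Tris acetate pH 7.5 buffer; luminescence output.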
ELG1 DNA repair – inhibitors of ELG1-dependent DNA repair in HEK293T cells; Potency, µM (series often up to 46.1 µM), without a hit: top-dose activity change, negative = inhibition, most hits filed as inhibitors; AID 504467; HEK293T ELG1-luciferase reporter, luminescence, 16 h; DNA damage induced by 5-fluorouridine; hit rate 2.3% among 330,000; note: % is set by controls: 0 for no effect and ±100 for the full control effect; nearly all actives have a fitted effect of over 55% in size
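Quantitative HTS, concentration-response format. 2,000 cells/well co-treated with 5-fluorouridine and compound, 16 hr in 5% CO2 at 37 °C; ONE-Glo luminescence read after 30 min.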
ELG1 genotox – induces genotoxicity in HEK293T cells with luciferase-tagged ELG1; HEK293T ELG1-luciferase reporter, luminescence, 16 h; Potency, µM (titrated, usually from 46 µM), inactives show at the top dose activity change, positive = activation, hits mostly activators; hit rate 1.3% among 330,000; AID 504466; note: % of control where 0% means no effect; nearly all actives have a fitted effect of over 60% in size
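DMSO vehicle served as control against compound-treated ELG1-luciferase HEK293T cells; exposure lasted 16 hr at 37 °C and 5% CO2, followed by ONE-Glo luminescence detection after 30 min.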
NPC1 promoter act – activates the NPC1 promoter. Huh7 NPC1 promoter luciferase reporter, 24 h. Potency, µM (doses to about 9.22 µM), for the others: at the top dose activation, most hits filed as activators. hit rate 2.4% among 320,000. AID 485313; note: % of control where 0% means no effect; nearly all actives have a fitted effect of over 60% in size
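Quantitative HTS used a cell-based reporter: Huh7 cells stably bearing the NPC1 promoter upstream of luciferase were treated with compounds for 24 h, and promoter activation was read as luminescence.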
* marks the source's active call; other numbers are inactive results; ? = inconclusive; / = no result given; [ ] = another dose, or the depositor's remark. Sampled rows, rich in hits. Any-hit rate of the full collection: about 9.2%. Calls come from the whole dose curve; as a rule, active = well fitted curve in the direction sought with a large enough effect; inconclusive = small, poorly fitted or top-dose-only effect, or another doubt; inactive = no such curve, though single readings can be large; an effect the other way counts as inactive or inconclusive. Potency is the fitted concentration of half-maximal effect.

SMILES | SMN2 splice up | Rab9 promoter act | FLuc modulator | ELG1 DNA repair | ELG1 genotox | NPC1 promoter act
COc1cc(NC(=O)c2cc(-c3ccccc3)on2)cc(OC)c1OC | / | -2.6% | -2.3% | ? | -8.2% | -2.6%
CCN(CC)S(=O)(=O)c1cccc(N=NC2=C(O)CCCC2=O)c1 | -14.5% | 6.9% | -2.7% | 8.0% | 0.5% | 7.0%
CN=c1scc(C)n1/N=C/c1ccc(O)c(O)c1O | -1.0% | 17.2% | 1.51µM* | ? | ? | 1.8%
O=C(Cn1cnc2sc3c(c2c1=O)CCCC3)NCC(=O)Nc1c(F)cc(F)cc1Br | / | -0.4% | -0.5% | 0.4% | 0.0% | -2.1%
COc1ccc(OCc2cc(C(=O)N3CCN(CC4CC4)CC3)no2)c(Cl)c1 | / | ? | ? | ? | 4.6%[9.26 µM] | ?
Cc1ccc(CSc2nc3ccncc3[nH]2)cc1 | 7.08µM* | ? | 2.69µM* | ? | ? | ?
CC(C)CCn1c(C(C)O)nc2ccccc21 (stereo not drawn) | -22.7% | 3.5% | 7.3% | -13.8% | -0.6% | 0.0%
Cc1cccc(NC(=O)c2cccc(NC3=NC4CS(=O)(=O)CC4S3)c2)c1 (stereo not drawn) | / | 2.0% | -6.3% | ? | -2.8% | -3.8%
C=CCn1c(SCC(=O)O)nnc1-c1ccc(C(C)(C)C)cc1 | -2.3% | 5.0% | 16.9µM* | 0.1% | -1.6% | -4.2%
COCCn1c(C)cc(C(=O)COC(=O)CCN2C(=O)c3ccccc3C2=O)c1C | 5.4% | -3.2% | ? | 7.9% | 0.9% | 0.5%
O=C(C=C1SCCS1)/C=C/c1ccco1 | 12.6µM* | 2.51µM* | 1.35µM* | ? | ? | 0.708µM*
COc1ccccc1OCC(=O)Nc1ccc2c(c1)C(=O)N(CC1CCCO1)C2=O (stereo not drawn) | 0.4% | -4.2% | -4.6% | -3.7% | -5.3% | -1.0%
CCCn1c(/N=C/c2c[nH]c3ccccc23)nc2ccccc21 | -16.7% | -0.2% | 2.69µM* | 2.1% | -0.7% | 3.0%
Cc1cc(C)cc(C(=O)OCC(=O)Nc2cccc(S(=O)(=O)NC3=NCCCCC3)c2)c1 | -20.1% | -4.6% | -4.6% | ? | -0.4% | -3.8%
Cc1cc(/C=C2\SC(=S)N(Cc3ccco3)C2=O)c(C)n1-c1cccnc1 | 5.1% | ? | 4.78µM* | ? | ? | ?
O=C(Nc1ccc(Cl)c(Cl)c1)C1=Cc2ccccc2OC1 | ? | 2.51µM* | 10.7µM* | ? | ? | ?
O=C1c2ccccc2C(=O)C1c1ccnc2ccccc12 | 0.398µM* | 0.631µM* | 0.151µM* | ? | ? | 3.55µM*
O=C(Nc1cccnc1)c1cc(-c2ccc(Br)cc2)on1 | 10.7% | 0.1% | 2.13µM* | ? | 5.8µM* | -0.5%
Cc1ccc2cc(CN(Cc3ccco3)C(=S)NCC3CCCO3)c(=O)[nH]c2c1C (stereo not drawn) | 2.5% | -0.6% | -2.0% | 10.3µM* | -3.0% | -1.9%
Cc1c(-c2ccccc2)n(-c2ccccc2O)c2nc3c(c(=O)n(C)c(=O)n3C)n12 | -3.5% | / | -18.9% | / | / | /
O=C(NC1CC1)c1sc2cc([N+](=O)[O-])ccc2c1Cl | 3.0% | 11.6% | ? | ? | 1.0% | 13.3%
Cc1nc(-c2ccc(C(=O)Nc3cccc(Br)c3)cc2)cs1 | 10µM* | ? | 1.07µM* | ? | ? | ?
COc1ccc2nc(Nc3nc4cc5c(cc4s3)OCO5)sc2c1 | ? | -0.5% | -16.3% | ? | 16.4% | 16.0%
COC(=O)c1ccc(COC(=O)c2ccc(N(C)C)cc2)cc1 | 7.08µM* | 21.1% | -15.0% | 24.5% | 0.0% | ?
COc1ccc2nc(N/C(N)=N/C(=S)Nc3ccc(C)c(C)c3)nc(C)c2c1 | -34.8% | -27.4% | -18.4% | -25.9% | -7.1% | -26.9%
SMILES | SMN2 splice up | Rab9 promoter act | FLuc modulator | ELG1 DNA repair | ELG1 genotox | NPC1 promoter act
Cc1c([N+](=O)[O-])c2ccc(O)cc2n1-c1ccccc1 | / | 2.0% | 1.6% | 4.61µM* | -9.1% | 2.6%
COC(=O)Cc1c(C)c2ccc(OC(=O)c3ccccc3)cc2oc1=O | 15.3% | -0.1% | 15.1µM* | 14.9% | 0.2% | -3.0%
Cc1cccc(NC(=O)CSc2nnc(NC(=O)c3ccco3)s2)c1 | 21.7% | 18.1% | 13.5µM* | ? | -5.4% | 0.3%
COc1ccc2c(c1)c(CC(=O)Nc1c(C)cccc1C)c(C)n2C(=O)c1ccc(Cl)cc1 | 2.6% | / | 0.3% | / | / | /
O=C(c1cc(COc2ccc(F)cc2Cl)on1)N1CCCCCC1 | / | 2µM* | 6.75µM* | ? | ? | 1.78µM*
CCOc1ccc(N/C(C)=C/C(=O)c2ccc(C)o2)cc1 | -7.5% | ? | 6.01µM* | ? | ? | ?
CN1CCN(c2ccc(NC(=O)c3ccc4c(c3)OCCO4)cc2)CC1 | 11.2µM* | 3.16µM* | 6.01µM* | ? | 4.61µM* | 2.24µM*
C=CCc1ccccc1OC[C@H](O)CNC(C)C | 2.3%[20.6 µM] | / | / | / | / | /
Cc1ccc(C)c(NC(=O)C(c2ccccc2)N2Cc3ccccc3C2=O)c1 (stereo not drawn) | / | / | -8.5% | / | / | /
CNc1nc(-c2ccc(N(C)C)cc2)nc2ccccc12 | 10.3% | / | / | / | / | /
CC(C)(Oc1ccc(Cl)cc1)C(=O)Nc1ccc(-c2nc3ncccc3o2)cc1 | 3.0% | / | 3.8% | / | / | /
Cc1ccc(-n2c(C)cc(/C=N/NC(=O)CC3(C)OCCO3)c2C)cc1 | -49.7% | -1.1% | 23.9µM* | ? | 1.2% | -0.6%
C/C(=N\NC(=O)COc1ccccc1-c1ccccc1)c1ccc(O)cc1O | / | -15.6% | 0.9% | 23.1µM* | -8.4% | -19.4%
CC(C)NC(=O)NC(=O)COC(=O)c1c2c(nc3ccccc13)CCC2 | / | -2.3% | -0.3% | 23.1µM* | -45.8% | -5.5%
Cn1c(=O)c2c(nc(CN3CCN(c4ccc(F)cc4)CC3)n2Cc2ccccc2F)n(C)c1=O | -45.8% | -5.7% | -0.8% | 6.51µM* | -1.7% | -0.5%
Cc1nnc(SCC(=O)Nc2ccc3c(c2)OCCO3)s1 | 1.0% | -0.1% | ? | 4.7% | 1.5% | 4.7%
c1ccc2c(-c3nn[nH]n3)cccc2c1 | -5.7% | -0.8% | -1.4% | 8.9% | -0.1% | 0.9%
O=C(c1cccc(S(=O)(=O)NCCOc2ccccc2)c1)N1CCN(c2ncccn2)CC1 | -36.7% | 4.2% | 3.8% | 23.1µM* | -6.3% | -5.3%
COc1cccc(C(=O)Nc2ccc3c(c2)C(=O)N(CC2CCCO2)C3=O)c1 (stereo not drawn) | / | 24.7% | 9.53µM* | ? | -8.8% | 23.3%
O=C(c1cc(-c2ccccc2)on1)N1CCN(Cc2ccc3c(c2)OCO3)CC1 | -16.4% | -0.7% | -11.9% | -30.0% | -4.9% | -2.1%
Cc1ccc(/C=C/C(=O)c2ccccc(=O)c2O)cc1C | -100.8% | -1.4% | ? | 20.6µM* | ? | 13.0%
